Experimental data: PubChem BioAssay AID588763 (NMMLSC, 2011)
Entries with a potency or affinity are not part of this list. Unmarked numbers belong to inactive results. Active and inactive are the calls of the source. The rule behind the calls is not given here.

The molecules below were run against Beta-2 adrenergic receptor (Homo sapiens) (UniProt P07550) (assay: ADRB2 activation measured by internalization – cell-based, FAP fluorogen, flow cytometry, cherry pick 1, dose response (AID 588763)). Conditions: AM2.2-beta2AR cells, 90 min; series mostly up to 33 µM; activation (receptor internalization): at the top concentration.
Sequence of Beta-2 adrenergic receptor (Homo sapiens) (P07550 whole entry, looked up): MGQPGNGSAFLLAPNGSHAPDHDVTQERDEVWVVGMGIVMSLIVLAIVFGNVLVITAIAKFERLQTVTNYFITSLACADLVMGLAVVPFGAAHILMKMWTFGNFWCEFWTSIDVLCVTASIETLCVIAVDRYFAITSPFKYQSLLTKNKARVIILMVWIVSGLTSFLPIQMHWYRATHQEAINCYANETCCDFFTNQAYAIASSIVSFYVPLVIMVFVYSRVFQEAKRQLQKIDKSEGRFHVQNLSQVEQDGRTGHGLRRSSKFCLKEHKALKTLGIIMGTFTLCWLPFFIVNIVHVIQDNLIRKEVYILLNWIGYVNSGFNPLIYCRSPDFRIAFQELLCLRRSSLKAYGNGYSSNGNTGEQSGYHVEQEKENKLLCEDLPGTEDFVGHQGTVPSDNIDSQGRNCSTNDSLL

Compound	activation (receptor internalization) [%]	outcome
O=C(Nc1ccc2nc(-c3cccs3)c(-c3cccs3)nc2c1)N1CCOCC1	20.4	–
O=C(NC1CCc2ccccc21)c1cc(COc2cncc(Cl)c2)on1 (stereo not drawn)	3.55	–
Cc1ccc(C(=O)c2cc([N+](=O)[O-])ccc2N2CCCCC2)c(C)c1	47.8	–
CCOc1ccc(CNC(=O)C2CCN(c3nnc(C)c4c(C)n(-c5ccc(C)cc5)nc34)CC2)cc1	65.3	–
O=C(c1ccc(-c2nnc(Nc3ccccc3)c3ccccc23)cc1)N1C[C@H]2C[C@H](C1)c1cccc(=O)n1C2	4.94	–
COc1cc(NC(=O)c2ccco2)c(OC)cc1NC(=O)c1cc(OC)c(OC)c(OC)c1	4.51	–
CCCC(=O)N1CCN(c2ccc(NC(=O)c3ccc([N+](=O)[O-])o3)cc2Cl)CC1	31	–
COc1ccc(S(=O)(=O)N(C)CC(=O)N2CCN(c3ccc(F)cc3)CC2)cc1OC	–	inactive
CCOC(=O)C1CCN(C(=O)COC(=O)c2ccccc2C(=O)c2ccc(Cl)cc2)CC1	27.5	–
COc1ccc(OC)c(S(=O)(=O)N(C)CC(=O)N2CCN(c3ccccc3)CC2)c1	–	inactive
COc1ccc(N2CCN(C(=O)CN(C)S(=O)(=O)c3cc(C)ccc3OC)CC2)cc1	-4.19	–
CC1=NN(C(N)=S)C(=O)C1N=Nc1ccc(F)cc1 (stereo not drawn)	-24	–
COc1ccc(OC)c(S(=O)(=O)N(C)CC(=O)N2CCN(c3cccc(Cl)c3)CC2)c1	–	inactive
COc1cc(NC(=O)c2ccc3c(c2)OCO3)ccc1NC(=O)c1ccco1	-12.7	–
CCN(CC)CCNc1ncnc2c1sc1nc(N3CCCC3)c3c(c12)CC(C)(C)OC3	69.5	–
COc1ccc(OC)c(S(=O)(=O)N(C)CC(=O)N2CCN(c3ccccc3F)CC2)c1	–	inactive
CCCCn1c(=N)n(CC(=O)c2ccc(Br)s2)c2ccccc21	98.7	–

Compound	activation (receptor internalization) [%]	outcome
Cc1cc(S(=O)(=O)N2CCCCC2)ccc1OCC(=O)Nc1ccccc1	2.64	–
CC(C)c1nc2sc3c(NCc4ccccc4)ncnc3c2c2c1COC(C)(C)C2	13	–
COCC(C)NC(=O)CCS(=O)(=O)c1nc(-c2ccc(OC)cc2)cc(C(F)(F)F)n1 (stereo not drawn)	–	inactive
O=C(c1cc2c(ccc3ccccc32)o1)N1CCN(c2ncc(C(F)(F)F)cc2Cl)CC1	99.9	–
O=C(Nc1ccccc1C(=O)O)c1cccc(N2C(=O)c3ccccc3C2=O)c1	-11.9	–
CCC(NC(=O)c1cc(COc2ccc(C)nc2)on1)c1ccc(C)cc1 (stereo not drawn)	-7	–
N=c1n(CC(=O)c2ccc(Br)cc2)c2ccccc2n1Cc1ccccc1	110	–
O=C(COc1ccc(S(=O)(=O)N2CCCCC2)cc1)Nc1ccccc1F	-6.13	–
O=C(Nc1cccc(-c2nc3cccnc3s2)c1)C1c2ccccc2Oc2ccccc21	87.7	–
NC(=O)CC(NC(=O)c1ccccc1)c1ccc(N2CCN(c3ccccn3)CC2)c([N+](=O)[O-])c1 (stereo not drawn)	14.7	–
COc1ccc(OC)c(S(=O)(=O)N(C)CC(=O)N2CCN(c3ccc(F)cc3)CC2)c1	–	inactive
COc1ccc(S(=O)(=O)N(C)CC(=O)N2CCN(c3ccccc3)CC2)cc1	-25.8	–
COc1ccc(Cl)c(NC(=O)Cn2nnc(-c3ccccc3N)n2)c1	7.97	–
CCOc1cc(/C=C2\CN(C)C/C(=C\c3ccc(O)c(OCC)c3)C2=O)ccc1O	72.9	–
N=c1n(Cc2ccc(Cl)cc2)c2ccccc2n1CC(O)COc1ccccc1 (stereo not drawn)	88.3	–
O=C(COc1ccc(S(=O)(=O)N2CCOCC2)cc1)Nc1ccc(Br)cc1	-5.92	–
